“And” between values parts separate entries of the source, which are not always exact repeats. Equal entries are not always repeated. Results filed as inconclusive are left out. Where a call stands in place of a potency, no number is given. Some compounds were tested as several samples or in several runs, with calls that do not always agree. The source made the active and inactive calls. The call rests on the fitted dose curve; in most records, active means well fitted activation curve with a large enough effect in the signal ratio in the repeat runs (not every such curve was filed as active); inconclusive means weak or mixed curves, or effect the other way; inactive means no such curve, though single readings can be large or run the other way; the % refers to the signal ratio.
Experiment: qHTS assay for small molecule agonists of the antioxidant response element (ARE) signaling pathway (AID 743202)
Conditions: HepG2 ARE-bla reporter, beta-lactamase FRET, 16 h; series mostly up to 73.3 µM; activation: at the top concentration
Source text: U.S. Tox21 Program National Center for Advancing Translational Sciences [NCATS] NIH Chemical Genomics Center [NCGC] U.S. Environmental Protection Agency [EPA] National Institutes of Environmental Health Sciences [NIEHS] National Toxicology Program [NTP] U.S. Food and Drug Administration [FDA] Tox21 Assay Overview: Oxidative stress has been implicated in the pathogenesis of a variety of diseases ranging from cancer to neurodegeneration. The antioxidant response element (ARE) signaling pathway plays an important role in the amelioration of oxidative stress. The CellSensor ARE-bla HepG2 cell line (Invitrogen) can be used for analyzing the Nrf2/antioxidant response signaling pathway. Nrf2 (NF-E2-related factor 2) and Nrf1 are transcription factors that bind to AREs and activate these genes. The CellSensor ARE-bla Hep G2 cell line contains a beta-lactamase reporter gene under control of the Antioxidant Response Element (ARE) stably integrated into HepG2 cells. The activation of the report gene under culture conditions can be detected by fluorescence intensity. This cell line has been used to screen the Tox21 10K compound library to identify agonists that induce oxidative stress.
Tox21 Assay Protocol Summary: The ARE-bla cells were dispensed at 2,000 cells/5 ul/well in 1536-well black wall/clear bottom plates using a Multidrop dispenser. After the assay plates were incubated at a 37 C/5% CO2 incubator for 5 hours, 23 nL of compounds dissolved in DMSO, positive controls or DMSO only was transferred to the assay plate by a pin tool. The plates were incubated at 37 C for 16 hours. After 1 uL of LiveBLAzer B/G FRET substrate was added using a Flying Reagent Dispenser, the plates were incubated at room temperature for 2 hours, and fluorescence intensity was measured by an Envision plate reader.
Potency means the concentration at half of the fitted maximal effect.

Question: With `O=C1O[C@H]([C@H](O)CO)C(O)=C1O` as the compound, how does the Potency read?
Answer: The Potency was “inactive”.

Question: Which Potency does the source give for `CN=C(NC#N)NCCSCc1nc[nH]c1C` here?
Answer: The Potency was “inactive”.

Question: With `Nc1cccc(N)n1` as the compound, how does the “activation” value read?
Answer: Its value is 0.785% (inactive).

Question: For `COC(=O)CCCCC(=O)OC`, which “activation” value is on record?
Answer: Its value is 14.2% (inactive).

Question: Which “activation” value does the source give for `CCCCC(=O)O` here?
Answer: The value was 5.26% (inactive).

Question: For `O=Cc1ccc(CO)o1`, which Potency is on record?
Answer: Its Potency is “inactive”.

Question: With `N[C@@H](Cc1cc(I)c(Oc2ccc(O)c(I)c2)c(I)c1)C(=O)O` as the compound, how does the Potency read?
Answer: Its Potency is “inactive and 12.7 µM (active)”.

Question: With `OCC(CO)(CO)CO` as the compound, how does the Potency read?
Answer: Its Potency is “inactive”.

Question: Which Potency does the source give for `O=C(Cl)c1ccc(C(=O)Cl)cc1` here?
Answer: Its Potency is “inactive”.

Question: With `CC(=O)OC/C=C(\C)CCC=C(C)C` as the compound, how does the Potency read?
Answer: Its Potency is “inactive”.

Question: With `Oc1ccc(Cc2ccccc2O)cc1` as the compound, how does the Potency read?
Answer: Its Potency is 30.6 µM (active).

Question: For `CCc1cccc(CC)c1N`, which Potency is on record?
Answer: Its Potency is “inactive”.

Question: Which Potency does the source give for `CC(=O)OCc1ccc2c(c1)OCO2` here?
Answer: The Potency was “inactive”.

Question: With `Cc1ccc(C)c(S(=O)(=O)O)c1` as the compound, how does the Potency read?
Answer: Its Potency is “inactive”.

Question: For `CC(C=O)Cc1ccc(C(C)(C)C)cc1` (stereo not given), which Potency is on record?
Answer: Its Potency is “inactive”.

Question: Which “activation” value does the source give for `O=[N+]([O-])c1ccccc1C(F)(F)F` here?
Answer: Its value is 13.1% (inactive).

Question: Which Potency does the source give for `CC(=O)Nc1ccc(CC(=O)O)cc1` here?
Answer: Its Potency is “inactive”.

Question: For `CC(=O)OCCC(C)C`, which Potency is on record?
Answer: The Potency was “inactive”.

Question: Which Potency does the source give for `Nc1nc(N)c2nc(-c3ccccc3)c(N)nc2n1` here?
Answer: Its Potency is 31 µM (active) and 30.6 µM (active) and 23.7 µM (active).

Question: For `NC(=O)NC(N)=O`, which Potency is on record?
Answer: The Potency was “inactive”.

Question: For `O=C1C(N(CO)C(=O)NCO)N(CO)C(=O)N1CO` (stereo not given), which Potency is on record?
Answer: The Potency was “inactive”.

Question: Which “activation” value does the source give for `CCc1cccc(O)c1` here?
Answer: The value was -15.4% [at 94.8 µM] (inactive).

Question: With `CC(=O)OC(C)(C)C1CC=C(C)CC1` (stereo not given) as the compound, how does the “activation” value read?
Answer: Its value is -4.58% (inactive).

Question: Which Potency does the source give for `C1CCCNCC1` here?
Answer: The Potency was “inactive”.

Question: Which Potency does the source give for `O=C(O)C1=NN(c2ccc(S(=O)(=O)O)cc2)C(=O)C1` here?
Answer: Its Potency is “inactive”.

Question: For `CCCN(CCC)C(=O)SCC`, which Potency is on record?
Answer: Its Potency is “inactive”.

Question: For `CCOC(=O)c1ccc(O)cc1`, which Potency is on record?
Answer: Its Potency is “inactive”.

Question: Which “activation” value does the source give for `CCn1cc(C(=O)O)c(=O)c2cc3c(cc21)OCO3` here?
Answer: The value was 1.41% [at 94.8 µM] (inactive).

Question: Which Potency does the source give for `OCC(O)CS` (stereo not given) here?
Answer: The Potency was “inactive”.

Question: Which “activation” value does the source give for `Cc1cccc(C)c1[N+](=O)[O-]` here?
Answer: The value was -1.69% (inactive).

Question: With `C=C1C[C@]23C[C@@]1(O)CC[C@H]2[C@@]12C=C[C@H](O)[C@@](C)(C(=O)O1)[C@H]2[C@@H]3C(=O)O` as the compound, how does the “activation” value read?
Answer: Its value is -0.755% (inactive).

Question: For `OCCOCCOCCOCCOCCO`, which “activation” value is on record?
Answer: Its value is -2.9% [at 94.8 µM] (inactive).

Question: For `OC1CCCCC1`, which “activation” value is on record?
Answer: Its value is -6.19% [at 94.8 µM] (inactive).

Question: With `CCCCCCCCCCCCCC(=O)O` as the compound, how does the Potency read?
Answer: Its Potency is “inactive”.

Question: With `CC1=CC(=O)CC(C)(C)C1` as the compound, how does the “activation” value read?
Answer: Its value is -6.29% [at 94.8 µM] (inactive).

Question: Which Potency does the source give for `CC(=O)C(C)C` here?
Answer: The Potency was “inactive”.

Question: For `O=c1c(O)c(-c2ccc(O)c(O)c2)oc2cc(O)cc(O)c12`, which Potency is on record?
Answer: Its Potency is “inactive”.

Question: Which Potency does the source give for `CC[N+](CC)(CC(=O)Nc1c(C)cccc1C)Cc1ccccc1` here?
Answer: Its Potency is “inactive”.

Question: With `CCCCCCCCCCCC(=O)N(C)CC(=O)O` as the compound, how does the activation read?
Answer: The activation was -3.99% [at 8.36 µM] (inactive).

Question: Which Potency does the source give for `Cc1ccc(Cl)cc1` here?
Answer: Its Potency is “inactive”.
